From article PMC5540273 (PLoS ONE, 2017)

Experiments:
TIE2 = system: T1, TIE2
T1 construct: gene TEK

TRKA = system: T2, TRKA
T2 construct: gene NTRK1
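Note: kd values determined as follow-up on hits from a single-replicate KINOMEscan panel screen.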

Cl.Cl.Cl.N#Cc1ccc(CCNc2nccc(-c3cccc(CN4CCNCC4)c3)n2)cc1 [GSK2137462]
Kd (STK33): 3.9 µM

CS(=O)(=O)Cc1ccc(Nc2nccc(-c3c(-c4cccc(NC(=O)C5CCCCC5)c4)nn4ncccc34)n2)cc1 [GSK350559]
Kd (STK36): 0.067 µM

CNCc1ccc2nc(NC(=O)c3ccc(C(C)(C)C)cc3)cn2c1
Kd (TAOK1): > 10 µM
Kd (TAOK3): > 10 µM

COc1cccc(CNC(=O)NC2CCN(c3ccnc(Nc4ccc(F)cc4)n3)C2)c1 (centres unmarked) [GSK1379723]
Kd (TESK1): 9.8 µM

Cn1cncc1C(=O)NC1CCN(c2ccnc(Nc3ccc(F)cc3)n2)C1 (centres unmarked) [GSK1379717]
Kd (TESK1): > 10 µM

COc1ccc2cc(-c3nc(-c4ccccc4C(C)C)[nH]c3-c3ccncc3)ccc2c1 [SB-660566]
Kd (TGFBR1): 0.77 µM
Kd (TIE2): 0.16 µM

Cc1nccc(-c2c(-c3ccc(F)cc3)ncn2CCCN2CCOCC2)n1.Cl [SB-282975]
Kd (TIE2): > 10 µM

Nc1nccc(-c2c(-c3ccc(F)cc3)ncn2C2CCN(Cc3ccccc3)CC2)n1 [SB-219980]
Kd (TNIK): 4.1 µM

NS(=O)(=O)c1cccc(N/C=C2\C(=O)Nc3ccc(S(=O)(=O)Cc4c(Cl)cccc4Cl)cc32)c1 [GSK398099]
Kd (TNIK): 0.33 µM

O=C(Nc1n[nH]c2nc(-c3cccs3)c(Br)cc12)C1CC1 [SB-735297]
Kd (TNNI3K): > 10 µM

O=C(Nc1n[nH]c2cc(-c3ccsc3)ccc12)C1CC1 [SB-732932]
Kd (TRKA): 3.1 µM

COC(=O)C(Cc1ccccc1)NC(=O)NC1CCN(c2ccnc(Nc3ccc(F)cc3)n2)C1 (centres unmarked) [GSK1379714]
Kd (TRKA): 1.5 µM
